According to PubChem BioAssay (Tox21):
Inconclusive results are not listed. The source made the active and inactive calls. Unless noted, calls follow the shape of the dose curve; as a rule, active = well fitted curve in the direction sought with a large enough effect in the repeat runs; inconclusive = weak or mixed curves; inactive = no such curve, though single readings can be large; an effect the other way counts as inactive or inconclusive.

What was measured:
[1] = qHTS assay to identify small molecule antagonists of the retinoid acid receptor (RAR) signaling pathway - cell viability counter screen (AID 1159551); also: nearly all actives have a fitted effect of over 35% in size
Summary of the method: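 C3RL4 RARE-luciferase line; cpds + retinol 1 uM final, 6 h, 37 C/5% CO2; CellTiter-Glo ATP luminescence, 30 min RT.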

[2] = qHTS assay to identify small molecule antagonists of the retinoic acid receptor (RAR) signaling pathway (AID 1159552; also: nearly all actives have a fitted effect of over 50% in size)
Summary of the method: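 Quantitative HTS in C3RL4 RARE-luciferase reporter cells. Compounds were added with 1 uM (final) retinol; luminescence was read after 6 hr.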

[3] = qHTS assay to identify small molecule antagonists of the estrogen related receptor (ERR) signaling pathway - cell viability counter screen (AID 1224818); also: series mostly up to about 46 µM
Summary of the method: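 Fluorescence from CellTiter-Fluor, read 30 min after reagent addition at 37 C, measured viability of ERR cells exposed to compounds for 17.5 h. Cells had settled 6 h before dosing.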

[4] = qHTS assay to identify small molecule agonists of the estrogen related receptor (ERR) signaling pathway (AID 1224820)
Summary of the method: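 An ERR cell line provided by NTP was seeded at 2,000 cells per well and allowed to settle for 6 h before compounds in DMSO were added. After 18 h at 37 C, luciferase activity was measured by One-Glo luminescence.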

[5] = tested on: estrogen-related receptor alpha (ERRalpha) with PGC-1alpha coactivator, human; assay: qHTS assay to identify small molecule antagonists of the estrogen related receptor signaling pathway with the pleiotropic PPARgamma coactivator (PGC) (AID 1224821; calls by dose curve;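 also: series mostly up to about 46 µM; lower luminescence signal means antagonism of PGC/ERR signalling; nearly all actives have a fitted effect of over 50% in size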)
Summary of the method: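 A PGC/ERR cell line supplied by NTP is seeded, allowed 6 h at 37 C, and treated with test compounds in DMSO for 18 h. Signal is then measured as luciferase luminescence using One-Glo.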

[6] = qHTS assay to identify small molecule antagonists of the estrogen related receptor signaling pathway with the pleiotropic PPARgamma coactivator (PGC) cell viability counter screen (AID 1224822; also: series mostly up to about 46 µM)
Summary of the method: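 Fluorescence read-out of CellTiter-Fluor after 30 min at 37 C; PGC/ERR cells, 2,000 per well, had been exposed to DMSO-dissolved compounds for 17.5 h following a 6 h pre-incubation.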

[7] = qHTS assay to identify small molecule agonists of the estrogen related receptor signaling pathway with the pleiotropic PPARgamma coactivator (PGC) (AID 1224823)
Summary of the method: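 Compounds dissolved in DMSO are added by pin tool to PGC/ERR cells that have settled for 6 h, and incubation continues 18 h at 37 C. Reporter output is measured as One-Glo luminescence.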

[8] = qHTS assay to identify small molecule agonists of the constitutive androstane receptor (CAR) signaling pathway - cell viability counter screen (AID 1224836); also: series mostly up to about 92 µM; nearly all actives have a fitted effect of over 45% in size
Summary of the method: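 Counter screen multiplexed with the CAR reporter readout: HepG2 cells co-transfected with hCAR and the CYP2B6-2.2kb construct receive a 15-concentration compound series and 0.75 uM PK11195 (final), then CellTiter-Fluor fluorescence is read after 23 h.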

[9] = qHTS assay to identify small molecule antagonists of the constitutive androstane receptor (CAR) signaling pathway - cell viability counter screen (AID 1224837); also: nearly all actives have a fitted effect of over 45% in size; also: potency is read from the fitted curve at half-maximal effect
Summary of the method: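 Read-out: CellTiter-Fluor fluorescence after 23 hr at 37 C/5% CO2. Cells: HepG2 double-stable for hCAR and CYP2B6-2.2kb. Compounds tested at 15 concentrations in the presence of CITCO, final concentration 50 nM.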

[10] = biological target: Nuclear receptor subfamily 1 group I member 3 (Homo sapiens) (UniProt Q14994); assay: qHTS assay to identify small molecule antagonists of the constitutive androstane receptor (CAR) signaling pathway (AID 1224838);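 also: HepG2 cells stably expressing hCAR with CYP2B6 luciferase reporter stimulated by CITCO; nearly all actives have a fitted effect of over 40% in size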
Chain of Nuclear receptor subfamily 1 group I member 3 (Homo sapiens) (Q14994 whole entry, looked up): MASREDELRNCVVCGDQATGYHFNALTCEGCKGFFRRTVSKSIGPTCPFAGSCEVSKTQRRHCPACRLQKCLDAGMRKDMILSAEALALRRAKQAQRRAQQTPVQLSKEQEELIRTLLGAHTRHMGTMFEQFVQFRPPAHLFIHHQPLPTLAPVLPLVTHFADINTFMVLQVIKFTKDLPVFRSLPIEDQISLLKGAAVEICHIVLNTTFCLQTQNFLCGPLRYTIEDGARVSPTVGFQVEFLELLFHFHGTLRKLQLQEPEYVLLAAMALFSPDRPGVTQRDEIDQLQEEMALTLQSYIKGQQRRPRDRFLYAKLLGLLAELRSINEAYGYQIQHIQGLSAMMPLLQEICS
Summary of the method: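 Read-out: ONE-Glo luciferase luminescence after 30 min at room temperature. HepG2-CYP2B6-hCAR double-stable cells, compounds in 15-point titration plus 50 nM CITCO final, 24 h at 37 C/5% CO2.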

[11] = biological target: Nuclear receptor subfamily 1 group I member 3 (Homo sapiens) (UniProt Q14994); assay: qHTS assay to identify small molecule agonists of the constitutive androstane receptor (CAR) signaling pathway (AID 1224839); also: nearly all actives have a fitted effect of over 15% in size; also: potency is read from the fitted curve at half-maximal effect
Summary of the method: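 A 15-concentration quantitative screen uses HepG2 cells co-transfected stably with human CAR and CYP2B6-2.2kb reporter. Treatment lasts 24 h with 0.75 uM PK11195 final present; ONE-Glo luminescence is the signal.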

[12] = qHTS assay to identify small molecule antagonists of the estrogen related receptor signaling pathway with the pleiotropic PPARgamma coactivator (PGC) from Tox21 10K library - cell viability counter screen (AID 1224840; active = well fitted cell-killing curve with a large enough effect in the repeat runs, not every such curve was filed as active; also: nearly all actives have a fitted effect of over 40% in size; also: potency is read from the fitted curve at half-maximal effect)
Summary of the method: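 Fluorescence read-out of CellTiter-Fluor viability reagent, added after cells had been exposed to compound in DMSO for 17.5 h at 37 C; 30 min development at 37 C/5% CO2. Cells: PGC/ERR line, 2,000/well.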

[13] = qHTS assay to identify small molecule agonists of the estrogen related receptor signaling pathway with the pleiotropic PPARgamma coactivator (PGC) from Tox21 10K library (AID 1224842); also: nearly all actives have a fitted effect of over 15% in size
Summary of the method: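 PGC/ERR reporter cell line, 2,000 cells per well, incubated 6 h at 37 C before 23 nL compound in DMSO was added. After 18 h at 37 C, One-Glo luminescence read following 30 min at room temperature.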

[14] = biological target: Thyrotropin receptor (Homo sapiens) (UniProt P16473); assay: qHTS assay to identify small molecule agonists of the thyroid stimulating hormone receptor (TSHR) signaling pathway (AID 1224843; calls by dose curve; also: nearly all actives have a fitted effect of over 45% in size; also: potency is read from the fitted curve at half-maximal effect)
Chain of Thyrotropin receptor (Homo sapiens) (P16473 whole entry, looked up): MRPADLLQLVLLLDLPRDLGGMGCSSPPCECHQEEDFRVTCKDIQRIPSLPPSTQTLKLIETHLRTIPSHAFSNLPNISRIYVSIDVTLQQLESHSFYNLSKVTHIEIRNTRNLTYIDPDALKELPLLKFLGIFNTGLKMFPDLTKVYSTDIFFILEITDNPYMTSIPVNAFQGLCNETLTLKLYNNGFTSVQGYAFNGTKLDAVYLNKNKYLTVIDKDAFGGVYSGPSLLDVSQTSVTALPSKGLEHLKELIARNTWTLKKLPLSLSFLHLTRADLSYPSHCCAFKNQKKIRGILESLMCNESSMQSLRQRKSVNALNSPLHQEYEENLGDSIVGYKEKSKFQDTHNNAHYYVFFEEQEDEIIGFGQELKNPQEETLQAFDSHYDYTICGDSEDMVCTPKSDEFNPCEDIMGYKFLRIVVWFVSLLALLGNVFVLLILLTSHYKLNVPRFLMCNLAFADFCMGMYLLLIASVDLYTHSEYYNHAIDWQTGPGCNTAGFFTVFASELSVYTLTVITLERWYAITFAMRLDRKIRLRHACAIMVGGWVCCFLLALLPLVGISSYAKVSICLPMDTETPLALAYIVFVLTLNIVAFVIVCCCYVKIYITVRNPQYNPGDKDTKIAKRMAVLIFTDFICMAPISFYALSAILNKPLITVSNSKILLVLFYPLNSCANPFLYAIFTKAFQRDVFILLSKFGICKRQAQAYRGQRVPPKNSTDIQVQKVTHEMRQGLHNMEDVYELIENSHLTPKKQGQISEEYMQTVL
Summary of the method: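 Agonist-mode screen: TSHR HEK293 cells received test chemicals for half an hour at room temperature, then HTRF cAMP detection reagents for one hour prior to fluorescence measurement. Each chemical ran as a 15-concentration series, triplicated.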

[15] = qHTS assay to identify small molecule agonists of the retinoic acid receptor (RAR) signaling pathway (AID 1159553)
Summary of the method: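 RARE-luc C3RL4 cells; overnight attachment 37 C/5% CO2; compound (DMSO) 6 hr; luciferase reagent, 30 min RT; luminescence read-out.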

[16] = qHTS assay to identify small molecule antagonists of the estrogen related receptor (ERR) signaling pathway from Tox21 library - cell viability counter screen (AID 1224834); also: nearly all actives have a fitted effect of over 30% in size; also: potency is read from the fitted curve at half-maximal effect
Summary of the method: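 Multiplexed viability counter screen in ERR cells: 17.5 h compound exposure at 37 C, CellTiter-Fluor added, 30 min at 37 C/5% CO2, fluorescence read.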

[17] = qHTS assay to identify small molecule agonists of the RXR signaling pathway - cell viability counter screen (AID 1159529); also: potency is read from the fitted curve at half-maximal effect; nearly all actives have a fitted effect of over 50% in size
Summary of the method: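 Cell viability is measured by CellTiter-Glo luminescence, 30 min at room temperature, in wells already read for beta-lactamase. Engineered HEK 293T cells (RXR-alpha-UAS-bla) are dosed 16 hr at 37 C. Tetraoctyl ammonium bromide serves as positive control.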

[18] = biological target: Luciferin 4-monooxygenase (Photinus pyralis) (UniProt P08659); assay: qHTS assay to identify small molecule inhibitors of firefly luciferase (AID 1224835); also: nearly all actives have a fitted effect of over 25% in size; also: potency is read from the fitted curve at half-maximal effect
Chain of Luciferin 4-monooxygenase (Photinus pyralis) (P08659 whole entry, looked up): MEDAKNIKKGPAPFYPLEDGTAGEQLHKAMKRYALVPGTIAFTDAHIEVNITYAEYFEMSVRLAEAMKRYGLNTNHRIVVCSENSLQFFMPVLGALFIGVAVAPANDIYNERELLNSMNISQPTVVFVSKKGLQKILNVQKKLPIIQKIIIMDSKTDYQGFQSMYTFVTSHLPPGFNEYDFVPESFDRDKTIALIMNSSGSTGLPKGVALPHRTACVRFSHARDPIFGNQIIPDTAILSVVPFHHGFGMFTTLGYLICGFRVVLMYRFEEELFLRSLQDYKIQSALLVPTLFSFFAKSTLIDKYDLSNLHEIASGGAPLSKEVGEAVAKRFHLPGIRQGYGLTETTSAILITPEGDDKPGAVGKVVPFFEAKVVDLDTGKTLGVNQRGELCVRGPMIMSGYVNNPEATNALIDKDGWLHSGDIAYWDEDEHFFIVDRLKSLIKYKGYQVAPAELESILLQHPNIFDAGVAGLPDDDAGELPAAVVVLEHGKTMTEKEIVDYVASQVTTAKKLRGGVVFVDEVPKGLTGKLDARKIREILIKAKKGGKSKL
Summary of the method: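 Biochemical qHTS: compounds run as interplate titrations against purified firefly enzyme, with D-luciferin and ATP each at its KM concentration. Light output recorded by CCD imaging.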

[19] = qHTS assay to identify small molecule antagonists of the estrogen related receptor signaling pathway with the pleiotropic PPARgamma coactivator (PGC) from Tox21 10K library (AID 1224841; call rule not given here; also: potency is read from the fitted curve at half-maximal effect; actives are mostly falling curves and most rising ones were filed inactive; nearly all actives have a fitted effect of over 50% in size)
Summary of the method: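 Luminescence read-out (One-Glo luciferase reagent, 30 min at room temperature) from PGC/ERR cells exposed to DMSO-dissolved test compounds for 18 h at 37 C; cells, 2,000 per well, had been preincubated 6 h before compound transfer.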

Measured: Potency

Nc1ccc(Sc2ccc(N)cc2)cc1
active: [11] 34.4 µM
not listed: [15] | [16] | [17] | [18] | [19]
inactive: all other assays above

O=c1oc2ccccc2c(O)c1Cc1c(O)c2ccccc2oc1=O
inactive: [1] | [2] | [15] | [16] | [8] | [9] | [10] | [12] | [13]

O=C(O)c1cc[c]([Hg][Cl])cc1
active: [17] 43.6 µM | [16] 13.7 µM | [18] 5.03 µM | [9] 54.5 µM | [12] 13.7 µM | [14] 15.4 µM
inactive: [11]

CC(C)(C)c1ccc(CSc2cnn(C(C)(C)C)c(=O)c2Cl)cc1
active: [19] 0.0049 µM
inactive: [1] | [2] | [15] | [18] | [10] | [11] | [12] | [13]

Oc1ccc(C(=C(Cl)Cl)c2ccc(O)cc2)cc1
inactive: [1] | [2] | [15] | [18] | [8] | [9] | [10] | [13]
active: [11] 48.5 µM
